HCV inhibitor = qHTS Assay for Inhibitors of Hepatitis C Virus (HCV). actives 3.4% (n = 340,000). Potency, µM (doses to about 41.8 µM), without a hit: top-dose activity change, negative = inhibition, most hits filed as inhibitors. AID 651820, 2012. Huh7.5.1 HCVcc-Cre infection, luciferase reporter, 44 h; further: potency means the concentration at half of the fitted maximal effect; on the % scale 0 is the no-effect control and ±100 the full control effect
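Reporter virus HCVcc-Cre (~0.5 moi) infects cells exposed to compound; seeding density 1,000 cells/well with 4 h settling beforehand. Luminescence, 15 sec read, taken 44 h post-infection following a 15 min RT substrate incubation.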
Pf growth 96h = Primary qHTS for delayed death inhibitors of the malarial parasite plastid, 96 hour incubation; actives 6.9% (n = 320,000); Potency, µM (highest dose often 28.7 µM), for the others: at the top dose activity change, negative = inhibition, most hits filed as inhibitors; P. falciparum luciferase reporter growth, 96 h; further: potency means the concentration at half of the fitted maximal effect; on the % scale 0 is the no-effect control and ±100 the full control effect
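Compounds incubated with erythrocytes infected by luciferase-expressing P. falciparum (2% hematocrit, 0.05% parasitemia final) for 96 hours, 37 C in 5% CO2. Growth inhibition scored as decreased luciferase luminescence.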
Pf growth 48h = Primary qHTS for delayed death inhibitors of the malarial parasite plastid, 48 hour incubation; Potency, µM (top dose mostly 28.7 µM), without a hit: at the top dose activity change, negative = inhibition, actives largely listed as inhibitors; actives 5.9% (n = 310,000); P. falciparum luciferase growth in erythrocytes, 48 h; further: potency means the concentration at half of the fitted maximal effect; on the % scale 0 is the no-effect control and ±100 the full control effect
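Luciferase-expressing parasites in RBCs, 2% Hct / 0.1% parasitemia final; RPMI 1640 + 0.5% Albumax; 37 C, 5% CO2, one generation; luminescence read-out, lower signal = inhibition.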
SARS PLP yeast = qHTS of Yeast-based Assay for SARS-CoV PLP; S. cerevisiae expressing SARS-CoV PLpro, growth rescue; actives 0.19% (n = 330,000); AID 485353, 2010; Potency, µM (doses to about 32.9 µM), without a hit: at the top dose activity, positive = growth rescue, usual class: activators; calls by dose curve; further: potency means the concentration at half of the fitted maximal effect; 0% is about no effect; nearly all actives have a fitted effect of over 55% in size
AMA1 RON2 block = qHTS for Inhibitors of AMA1-RON; Towards Development of Antimalarial Drug Lead: Primary Screen; Plasmodium falciparum AMA1 (3D7) - RON2 peptide interaction; AlphaScreen AMA1-biotinylated RON2 peptide binding; Potency, µM (highest dose often 58.2 µM), for inactives: at the top dose activity change, negative = inhibition, usual class: inhibitors; actives 0.2% (n = 360,000); AID 720542, 2013;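 further: potency means the concentration at half of the fitted maximal effect; 0% = vehicle wells and -100% = peptide control; nearly all actives have a fitted effect of over 45% in size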
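AMA1 (3D7) with his tag at 25 nM final met compounds first, then biotinylated RON2 peptide at 25 nM; detection used donor plus acceptor beads, 10 µg/mL apiece, read by AlphaScreen after 30 min at room temperature.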
NS1 function inh = qHTS Assay for Inhibitors of Influenza NS1 Protein Function; Potency, µM (top dose mostly 46.1 µM), inactives show top-dose activity, positive = more growth; actives 0.4% (n = 270,000); AID 2326, 2010; calls by dose curve; further: potency means the concentration at half of the fitted maximal effect; actives are rising curves; nearly all actives have a fitted effect of over 50% in size
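OD600 was taken as the measure of yeast growth restored by compound in an NS1-expressing S. cerevisiae strain. Cells had been washed out of glucose medium and diluted 1:100 into galactose -URA medium, pH 6.0.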
Flu NS1 inh = Assay for Inhibitors of Influenza NS1 Protein Function: Hit Validation; shares compounds with NS1 function inh; influenza NS1 function cell assay, 15-point titration; activity change, negative = inhibition, % at 32.9 µM; 1,400 tested, under 10 active; calls by dose curve; further: 0% is about no effect
Starred values were filed as active, the others as inactive; ? = inconclusive; . = no result shown; [ ] = another dose, or the depositor's remark. Compounds with a hit are over-represented: about 12% of the library has one in this group of screens. Unless noted, the call rests on the fitted dose curve; in most records, active means well fitted curve in the direction sought with a large enough effect; inconclusive means small, poorly fitted or top-dose-only effect, or another doubt; inactive means no such curve, though single readings can be large; an effect the other way counts as inactive or inconclusive.

SMILES	HCV inhibitor	Pf growth 96h	Pf growth 48h	SARS PLP yeast	AMA1 RON2 block	NS1 function inh	Flu NS1 inh
COc1ccc(-n2c(O)c(/C=N/NS(=O)(=O)c3ccc(C)cc3)c3ccccc3c2=O)cc1OC	17%	?	?	1%	-11%	10µM*	0
O=C(O)CSc1nnc(-c2cc3ccccc3o2)n1-c1ccccc1	-4%	?	7%	11%	7%	?	3
CCCn1nc(C(=O)NNC(=O)CCCOc2ccc(OC)cc2)c2ccccc2c1=O	-27%	?	?	-2%	114%	.	.
CN1C(=O)C(c2nnc(Nc3cccc4ccccc34)s2)C2CC1(C)Oc1ccccc12 (stereo unspecified)	?	4.7µM*	?	11%	-22%	11µM*	-21
CCOC(=O)CNC(c1ccccc1)c1cc(Br)ccc1NC(C)=O (stereo unspecified)	-8%	-26%	?	0%	-12%	-2%	.
CC(=O)Nc1ccc(S(=O)(=O)N[C@@H](C)C(=O)OCc2ccc(Cl)cc2)cc1	9%	24%	4%	-7%	-16%	-6%	.
c1ccc(C(c2nnnn2Cc2ccco2)N2CCN(c3nc4ccccc4s3)CC2)cc1 (stereo unspecified)	?	.	?	13%	-1%	13µM*	-19
Cc1cc(C)c2nc(N3CCN(C)CC3)c(C#N)cc2c1	-3%	?	1%	-4%	5%	6.3µM*	-24
COc1ccc(OCC2CCNCC2)cc1	3%	2%	132%	-2%	71%	6%	.
COc1ccc(S(=O)(=O)NCCc2ccco2)cc1OC	20%	298%	7%	3%	0%	3.2µM*	-1
O=C(Nc1cc(Oc2ccccc2)cc([N+](=O)[O-])c1)C12CC3CC(C1)CC(n1cnc(Cl)n1)(C3)C2	10µM*	?	?	0%	-20%	2.2µM*	?
O=C(COc1ccc(Cl)cc1Cl)N1CCN(C(=O)c2ccco2)CC1	6%	47%	-15%	1%	-12%	?	-4
c1ccc(Cn2nnnc2C(c2ccccc2)N2CCN(c3nc4ccccc4s3)CC2)cc1 (stereo unspecified)	8%	-2%	7%	-2%	13%	10µM*	-14
Cc1ccc(/C=C2\SC(N3CCN(C(c4ccccc4)c4ccccc4)CC3)=NC2=O)o1	?	1.7µM*	5.9µM*	-36%	?	11µM*	?
CCOC(=O)CSc1nc2c(c(=O)[nH]c(=O)n2C)n1CCc1ccccc1	-22%	?	6%	7%	2%	5%	.
O=c1cc(N2CCc3ccccc32)[nH]c(=O)n1-c1ccc(Br)cc1	4%	9%	41%	14%	0%	6.3µM*	22
O=C(Cc1ccccc1)NCCN1CCCC1	-4%	-11%	1%	3%	16%	2.8µM*	-1
Cc1ccc(NC(=S)NNc2ncc(C(F)(F)F)cc2Cl)c(C)c1	?	?	.	9%	95%	0%	.
COc1cc(C(=O)Nc2ccc(S(=O)(=O)N3CCCCC3)cc2)ccc1OCC(=O)N1CCOCC1	0%	.	.	.	9%[11.6 µM]	.	.
Cc1c(C(=O)N2CCN(Cc3ccc4c(c3)OCO4)CC2)sc2ncnc(N3CCN(c4ccccc4)CC3)c12	?	?	9%	-11%	4%	2.5µM*	?
Cn1c(SCC(=O)Nc2cccc3ccccc23)nc(O)cc1=O	9%	?	10µM*	4%	3%	3.5µM*	24
Cc1cc(C)n2nc(SCc3cccc(S(=O)(=O)N(C)C)c3)nc2n1	?	?	-43%	4%	12%	-1%	.
